Our source for the AC50 and outcome values is PubChem BioAssay (EPA / NIEHS).

Results filed as inconclusive are left out. The source made the active and inactive calls. Rule for the calls, unless noted: active = hit-call score of the fitted dose curve at least 0.9, where 1 is the maximum; inconclusive = response in the unintended direction; inactive = score below 0.9.

Test [1] in a line: Tanguay_ZF_120hpf_TR_legacy: (Legacy) Oregon State University Tanguay Lab 120 Hour Post-fertilization zebrafish Assay for Touch Response (AID 2283667). In a few lines:
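Tropical 5D wild-type zebrafish embryos statically exposed to 120 hpf at 28°C, sealed and dark-covered, 0.64% DMSO final; touch response scored as present/absent by brightfield microscopy at 120 hpf. Trimethyltin chloride 5 uM positive control; dead embryos not scored.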

Read-out in test [2]: organic anion transporter (SLCO1B1), SLCO1B1 (gene 10599)
Nature of the test: CLD_SLCO1B1_6hr: CellzDirect (CLD) Gene Expression Assay for organic anion transporter (SLCO1B1) at 6 hours (AID 2283668).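 Note: active means mRNA induction above DMSO baseline.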 In a few lines: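 Primary human hepatocytes dosed daily with test chemicals (multiple concentrations) in 0.2% DMSO vehicle; harvested at 6 h. SLCO1B1 mRNA quantified by qNPA chemiluminescence, fitted as gain-of-signal versus DMSO; cytotoxicity from phase-contrast morphology flagged alongside.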

The nature of test [3]: CLD_ACTIN_24hr: CellzDirect (CLD) Gene Expression Assay for Baseline Control (Actin) at 24 hours (AID 2283670). In a few lines:
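Primary human hepatocytes dosed over multiple concentrations with 0.2% DMSO vehicle; actin mRNA measured at 24 h by qNPA chemiluminescence. Background control endpoint, fitted as gain of signal versus DMSO.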

Read-out in test [4]: ABC Transporter (ABCB11), ABCB11 (gene 8647)
Nature of the test: CLD_ABCB11_6hr: CellzDirect (CLD) Gene Expression Assay for ABC Transporter (ABCB11) at 6 hours (AID 2283675).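 Note: hits raise ABCB11 mRNA level so AC50 marks induction.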 Summed up:
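Human primary hepatocytes (two donor preparations) given fresh chemical daily at multiple concentrations, vehicle 0.2% DMSO. ABCB11 mRNA induction measured 6 h after dosing by qNPA chemiluminescence versus DMSO; cytotoxicity annotated from morphology.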

Test [5] is described as follows: CCTE_Padilla_ZF_144hpf_TERATOSCORE: (Legacy) CCTE's 144 Hour Post-fertilization zebrafish Assay Teratoscore, Padilla Lab (AID 2283679; active = hit-call score of the fitted dose curve at least 0.9, where 1 is the maximum; inactive = score below 0.9;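 for AC50: zebrafish embryos with chorions exposed by immersion from 6-8 hpf to 5 dpf with daily renewal; teratogenicity score from eye scoring of death hatching and malformations at 144 hpf; higher score means more developmental defects relative to DMSO baseline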). In a few lines: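 Larvae scored by eye at 144 hpf for death, hatching and malformations after a day in clean Hanks'. Before that, daily-renewed exposure at 80 uM (0.4% DMSO, 26C) from roughly 6-8 hpf through 5 dpf, 4 embryos per chemical.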

Read-out in test [6]: Cytochrome P450 3A4 (Homo sapiens) (UniProt P08684)
Nature of the test: CLD_CYP3A4_6hr: CellzDirect (CLD) Gene Expression Assay for xenobiotic metabolism (CYP3A4) at 6 hours (AID 2283680). In a few lines:
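Primary human hepatocytes (two donor preparations) dosed; CYP3A4 mRNA harvested at 6 h and quantified by qNPA chemiluminescence. Gain of signal fitted against 0.2% DMSO vehicle; cytotoxicity flagged by phase-contrast morphology.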

Read-out in test [7]: xenobiotic metabolism (CYP1A2), CYP1A2 (gene 1544)
Nature of the test: CLD_CYP1A2_24hr: CellzDirect (CLD) Gene Expression Assay for xenobiotic metabolism (CYP1A2) at 24 hours (AID 2283683). Summed up:
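Primary human hepatocytes from two donor preparations dosed daily with multiple concentrations of chemical, 0.2% DMSO vehicle. CYP1A2 mRNA at 24 h quantified by qNPA chemiluminescence; gain of signal analyzed relative to DMSO. Cytotoxicity flagged by phase-contrast morphology.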

Read-out in test [8]: ABC Transporter (ABCB1), ABCB1 (gene 5243)
Nature of the test: CLD_ABCB1_24hr: CellzDirect (CLD) Gene Expression Assay for ABC Transporter (ABCB1) at 24 hours (AID 2283684).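 For AC50: potency for increase in ABCB1 mRNA relative to DMSO vehicle.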 In a few lines:
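Primary human hepatocytes, two donor preparations, dosed daily with fresh solutions; vehicle 0.2% DMSO; harvested at 24 h. ABCB1 mRNA measured by quantitative nuclease protection assay (chemiluminescence); morphology-based cytotoxicity annotated.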

Read-out in test [9]: Cytochrome P450 2B6 (Homo sapiens) (UniProt P20813)
Nature of the test: CLD_CYP2B6_24hr: CellzDirect (CLD) Gene Expression Assay for xenobiotic metabolism (CYP2B6) at 24 hours (AID 2283686). Summed up: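 Primary human hepatocytes dosed daily for two days with fresh solutions, harvested at 24 hours; mRNA induction quantified by qNPA chemiluminescence, gain of signal vs 0.2% DMSO vehicle. Cytotoxicity annotated from phase-contrast morphology.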

Read-out in test [10]: Cytochrome P450 2C19 (Homo sapiens) (UniProt P33261)
Nature of the test: CLD_CYP2C19_24hr: CellzDirect (CLD) Gene Expression Assay for xenobiotic metabolism (CYP2C19) at 24 hours (AID 2283687).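 Note: activity means mRNA induction above DMSO vehicle baseline.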 In a few lines: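 Primary human hepatocytes (two donor preparations) dosed daily with fresh test chemical in 0.2% DMSO vehicle; CYP2C19 mRNA induction measured at 24 h by quantitative nuclease protection assay with chemiluminescence, fitted for gain of signal versus DMSO.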

Read-out in test [11]: xenobiotic metabolism (CYP1A1), CYP1A1 (gene 1543)
Nature of the test: CLD_CYP1A1_6hr: CellzDirect (CLD) Gene Expression Assay for xenobiotic metabolism (CYP1A1) at 6 hours (AID 2283661).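 For AC50: potency for transcript induction above DMSO vehicle baseline.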 In a few lines: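 Primary human hepatocytes from two donors, compound versus 0.2% DMSO vehicle. CYP1A1 mRNA measured 6 h after dosing by quantitative nuclease protection assay with chemiluminescent read-out; induction fitted relative to DMSO, cytotoxicity flagged by microscopy.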

Read-out in test [12]: alkyl and aryl transferase (GSTA2), GSTA2 (gene 2939)
Nature of the test: CLD_GSTA2_6hr: CellzDirect (CLD) Gene Expression Assay for alkyl and aryl transferase (GSTA2) at 6 hours (AID 2283666). Summed up:
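Primary human hepatocytes from two donor preparations were dosed daily with fresh compound at multiple concentrations, 0.2% DMSO vehicle. GSTA2 mRNA was measured at 6 hours by qNPA chemiluminescence; induction fitted relative to DMSO, with cytotoxicity flagged morphologically.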

Read-out in test [13]: Cytochrome P450 (CYP24A1_1), CYP24A1 (gene 1591)
Nature of the test: LTEA_HepaRG_CYP24A1_1: Life Technologies and Expression Analysis (LTEA) Assay for Cytochrome P450 (CYP24A1_1) using HepaRG (AID 2283671; active = hit-call score of the fitted dose curve at least 0.9, where 1 is the maximum; inactive = score below 0.9). Particulars: mRNA level, 48 h; actives raise or lower the signal. Summed up:
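Differentiated human HepaRG cells in serum-free induction medium, exposed 48 h in duplicate to eight half-log concentrations from 100 uM top, 0.5% DMSO. Transcript measured by TaqMan qRT-PCR, normalised to ACTB, GAPDH, POLR2A; bidirectional fitting versus DMSO.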

Read-out in test [14]: Cytochrome P450 2C9 (Homo sapiens) (UniProt P11712)
Nature of the test: CLD_CYP2C9_24hr: CellzDirect (CLD) Gene Expression Assay for xenobiotic metabolism (CYP2C9) at 24 hours (AID 2283688). Summed up:
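Primary human hepatocytes from two donor preparations, dosed daily for two days at multiple concentrations; vehicle 0.2% DMSO. CYP2C9 mRNA induction at 24 h measured by qNPA chemiluminescence relative to DMSO; cytotoxicity annotated from morphology.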

Read-out in test [15]: Cytochrome P450 2C19 (Homo sapiens) (UniProt P33261)
Nature of the test: CLD_CYP2C19_6hr: CellzDirect (CLD) Gene Expression Assay for xenobiotic metabolism (CYP2C19) at 6 hours (AID 2283678). Summed up: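 Primary human hepatocytes from two donor preparations were dosed daily, with 0.2% DMSO as vehicle, and harvested 6 h after dosing. CYP2C19 mRNA induction was measured by qNPA chemiluminescence and fitted as gain of signal against DMSO.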

Test [16] has as its system Thyroperoxidase (TPO), gene 54314. Nature of the test: CCTE_Simmons_AUR_rTPO: CCTE's Amplex UltraRed Assay for Thyroperoxidase (TPO) Inhibition, Simmons Lab (AID 2283662).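 Note: potency for loss of signal meaning inhibition of peroxidase activity.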 Summed up:
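Cell-free peroxidase activity assay using rat thyroid gland microsomes with excess H2O2 (300 uM) and 25 uM Amplex UltraRed. Compounds tested from 5 nM to 87.5 uM; fluorescence measured after 30 min at 37C, analysed relative to DMSO baseline.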

Test [17] is described as follows: CCTE_Simmons_CellTiterGLO_HEK293T: Viability Assessment in CCTE's Assays for Thyroperoxidase (TPO) Inhibition, Simmons Lab (AID 2283665).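 Note: cells exposed to compound for 24 h before readout; actives reduce ATP signal below DMSO vehicle meaning cytotoxicity.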 In a few lines: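 Cytotoxicity counter-screen: human HEK293T cells in low-serum (1% FBS) medium receive test chemical, 5 nM to 87.5 uM final, for 24 h; ATP is quantified by luciferase luminescence.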
(ATP-based viability assays read luminescence as a measure of living cells.)

Sequence of Cytochrome P450 3A4 (Homo sapiens) (P08684 whole entry, looked up): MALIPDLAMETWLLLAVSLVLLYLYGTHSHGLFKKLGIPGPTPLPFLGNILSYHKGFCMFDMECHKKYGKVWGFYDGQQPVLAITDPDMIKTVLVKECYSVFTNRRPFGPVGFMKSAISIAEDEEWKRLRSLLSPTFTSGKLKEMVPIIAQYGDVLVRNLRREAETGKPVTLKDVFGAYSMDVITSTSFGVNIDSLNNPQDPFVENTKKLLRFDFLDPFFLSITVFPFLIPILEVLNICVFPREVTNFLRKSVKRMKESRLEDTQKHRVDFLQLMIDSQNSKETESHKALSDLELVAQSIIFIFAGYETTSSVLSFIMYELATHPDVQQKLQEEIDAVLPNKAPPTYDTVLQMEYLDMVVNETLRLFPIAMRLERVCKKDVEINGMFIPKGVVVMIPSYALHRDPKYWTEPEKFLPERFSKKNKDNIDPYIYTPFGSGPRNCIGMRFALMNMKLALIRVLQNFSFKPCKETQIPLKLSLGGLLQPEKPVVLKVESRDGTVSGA
Sequence of Cytochrome P450 2C19 (Homo sapiens) (P33261 whole entry, looked up): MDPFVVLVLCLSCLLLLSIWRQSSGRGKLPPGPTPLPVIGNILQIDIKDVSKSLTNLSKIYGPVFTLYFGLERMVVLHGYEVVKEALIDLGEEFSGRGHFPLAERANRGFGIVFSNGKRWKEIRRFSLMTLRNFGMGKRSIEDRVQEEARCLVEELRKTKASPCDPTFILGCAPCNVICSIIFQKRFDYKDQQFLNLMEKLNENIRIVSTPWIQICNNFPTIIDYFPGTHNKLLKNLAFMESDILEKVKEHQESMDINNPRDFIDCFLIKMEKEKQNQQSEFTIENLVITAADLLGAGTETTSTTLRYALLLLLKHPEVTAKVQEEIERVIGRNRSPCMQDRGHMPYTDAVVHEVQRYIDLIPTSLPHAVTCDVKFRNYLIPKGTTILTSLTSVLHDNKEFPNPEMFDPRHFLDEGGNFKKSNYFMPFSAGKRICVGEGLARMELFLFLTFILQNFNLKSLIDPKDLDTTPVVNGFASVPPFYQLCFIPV

For the compound `CC[C@H](C)[C@H]1O[C@]2(C=C[C@@H]1C)C[C@@H]1C[C@@H](C/C=C(\C)[C@@H](O[C@H]3C[C@H](OC)[C@@H](O[C@H]4C[C@H](OC)[C@@H](O)[C@H](C)O4)[C@H](C)O3)[C@@H](C)/C=C/C=C3\CO[C@@H]4[C@H](O)C(C)=C[C@@H](C(=O)O1)[C@]34O)O2` (tested in a mixture with another compound), the AC50 (usually the concentration at which the activity in the assay is half-maximal) in test [1] is 0.45 µM (active); in test [4], 0.332 µM (active); in [5] it was 0.0449 µM (active); in test [8] it was 5.84 µM (active); in [9], 3.97 µM (active). Further, the call in [2], in [3], in test [6], in [7] and in test [10] was inactive.

As for `CCCN(CCC)c1c([N+](=O)[O-])cc(C(F)(F)F)cc1[N+](=O)[O-]`, the AC50 in test [11] is 3.69 µM (active); in test [5], 0.601 µM (active); in test [7] it was 5.03 µM (active); in test [9], 2.06 µM (active). The outcome in test [12], in [1], in [13], in test [4], in test [6] and in test [8] was inactive. Further, the call in [14] was inactive.

For the compound `O=S1OCC2C(CO1)C1(Cl)C(Cl)=C(Cl)C2(Cl)C1(Cl)Cl` (stereo unspecified), the call in test [1], in [2], in test [3], in [4], in test [8] and in test [10] was inactive. Also, the call in test [14] was inactive. Besides, the concentration at half-maximal activity (AC50) in test [5] was 3.4 µM (active); in test [6], 9.06 µM (active); in test [9], 2.56 µM (active).

With `Cc1cc(C)nc(NC(=O)NS(=O)(=O)c2ccccc2C(=O)OC2COC2)n1`, the compound was classed as inactive in test [11], in test [3], in test [15], in test [5], in test [6] and in [7]. The compound was called inactive in [8], in [9] and in test [10].

As to `N#Cc1c(Cl)c(Cl)c(Cl)c(C#N)c1Cl`, the half-maximal activity concentration (AC50) is 36.8 µM (active) in test [11], 20 µM (active) in [4] and 0.187 µM (active) in [5]. Moreover, the compound was classed as inactive in test [12], in [13], in test [15], in test [8] and in [9].

With `Cc1[nH]c(=O)n(C(C)(C)C)c(=O)c1Cl`, the figures for the concentration at half-maximal activity (AC50) in [11], in test [1] and in test [7] were 20 µM (active), 0.00793 µM (active) and 20 µM (active), respectively. The result in test [3], in test [13], in test [15], in [5], in [6] and in test [8] was inactive. Moreover, the call in [9], in [10] and in [14] was inactive.

Take `[2H]C1([2H])[n+]2ccccc2-c2cccc[n+]2C1([2H])[2H]`: the compound was classed as inactive in [12], in test [2], in test [3], in test [4], in test [15] and in test [5]. Also, the result in [7], in [8] and in test [10] was inactive.

For the compound `O=C(O)C(F)(F)C(F)(F)C(F)(F)C(F)(F)C(F)(F)C(F)(F)C(F)(F)F`, the compound was called inactive in test [11], in test [1], in test [2], in test [4], in test [15] and in [5]. Further, the compound was classed as inactive in [7], in test [8] and in [9].

In the case of `COC(=O)c1ccccc1S(=O)(=O)NC(=O)N(C)c1nc(C)nc(OC)n1`, in [11], the AC50 is 20 µM (active). The compound was classed as inactive in test [12], in [2], in test [3], in test [4], in [15] and in [5]. For the same compound, the result in test [6], in [7], in test [8], in test [9], in [10] and in [14] was inactive.

As to `CCOc1nc(NC)nc(NC(=O)NS(=O)(=O)c2ccccc2C(=O)OC)n1`, the call in [11], in test [12], in test [2], in test [3], in [5] and in [6] was inactive. Also, the outcome in test [8], in [10] and in test [14] was inactive. The concentration at half-maximal activity (AC50) in test [7] was 7.74 µM (active).

With `O=C1c2ccccc2C(=O)N1SC(Cl)(Cl)Cl`, the AC50 was 27.3 µM (active) in [16], 9.19 µM (active) in test [17] and 19.3 µM (active) in test [5]. Also, the outcome in test [1], in [2], in test [3], in [13], in test [4] and in test [15] was inactive. For the same compound, the compound was called inactive in test [8].
